Laboratory results taken from the supplement of paper PMC6555819.

The sequences below were run on VDR:RXRa (NR concentration 270 nM, RXRa partner concentration 90 nM) (assay: PBM binding z-score (relative to random genomic background probes); higher = stronger binding; sequences stand for … in GC…GCGATTGACAGCGTAGAATGAAGG).
Description: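 Protein-binding microarray (Agilent 4x180K custom design, double-stranded 60-nt probes: 5' GC cap, 34-nt variable region, 24-nt constant primer region; full probe sequence given). Purified or IVT nuclear receptor:RXRα heterodimers (3:1 NR:RXRα, mostly 270:90 nM) or homodimers were incubated for 1 h in PBS with 2% milk and no ligand, then detected with Alexa488 antibodies. Fluorescence from o1-orientation probes (~5 replicates averaged) was converted to z-scores against 500 random hg19 background probes. Variable regions are seed direct-repeat (DR0–DR5) sites, all their single-nucleotide variants and half-site ablations.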
ATCTCTAGGTAAAGTTCCGTGAAAGATCGATAGA was tested, and the PBM binding z-score was 0.335. For TCTTTTAGTTGAAGGGCAACCGACGAGTCCGTTT, the PBM binding z-score was 0.995. Work on CGAACTAGGCCATCCAGGACAGTGAATACATTGA yielded a PBM binding z-score of 0.0871. For ACTAGCAGGCCAAGCTTGGGTCACTCAAACAAAG, the PBM binding z-score was 0.122. CAGCCTAGGTCAGGGCCAGGATAGGAGGAACGTT showed a PBM binding z-score of 0.0936. Work on TCGCCTAGGTCATTGGGCCAGTATAGTACGCATC yielded a PBM binding z-score of 2.23. With CCTACTGGACCACGAAAGGTCATTGATTCAGTGA the PBM binding z-score was 4.17. TCTTGTTGATCAATAGAGGTTAAGAAAGTGCGCT gave a PBM binding z-score of 1.69. CCTGCTAGGTCAATGGTCAGCTTAAGCAGCTCGC was tested, and the PBM binding z-score was 1.03. TCATATAGGTAATACAGGTGAATGTCGGCATCTA was tested, and the PBM binding z-score was 1.3. TCGAGTAGGGTAGTCGGGGCATTCAGCCAACATA gave a PBM binding z-score of 0.167. CCTAGTTGATCAGGAGGTCACACACCGGATATGA gave a PBM binding z-score of 4.08. With TCTAGTTGGTCAAAGGTCACACTCTCGAAATGCG the PBM binding z-score was 5. For CCGACTGGGGCAAAGGTTACCCTACTCAGTACGA, the PBM binding z-score was 1.23. ATATGTAGGTTATCCGGTCATTCAGTTTGCGCAT showed a PBM binding z-score of 2.65. With CGAACGAGGGCATGAGTTCATAGCAAATGCCGAT the PBM binding z-score was 5.62. For CCTTACGGGTCACTGACAGGTGATAGCATTTGGA, the PBM binding z-score was 4.2. CCAGACAGGTGAGAAGGTACCTCAGCCTCGATTA was tested, and the PBM binding z-score was -0.437. TCTAGTTGGTCAAAGGTCCCACACTCGAAATGCG gave a PBM binding z-score of 1.12. Sequence ATCGAAAGTTCGAGGTGAGTATAGAGAAAGGGAA has a PBM binding z-score of 1.16. Sequence TCTATTAGTTGATTAGGGCAATCGAAACAGCGGA has a PBM binding z-score of 0.607. Work on GGAACGAGGGCATTCGAGTTGATATCATGGCGAT yielded a PBM binding z-score of 3.92. GCAGACAGGAGAAACGCAGGTAACTCAGGGTGGC showed a PBM binding z-score of -0.548. Work on TCTCGGAGGACACGAAGGTCAGAGCCTTCCAGAG yielded a PBM binding z-score of 2.42. Sequence CCTAGTTGGTCAAGGTTACACACGCTATAGGTAC has a PBM binding z-score of 1.5. CGAACTAGGTCAGAACAGGATAGTGAAGGATGAT showed a PBM binding z-score of 0.322. ACAGACACGTGATGAAGGTAACTCAGGCTATCAT gave a PBM binding z-score of 0.0575. TCTATTAGTTGAAGGGCAACCCACGAGTCCGTTT gave a PBM binding z-score of 1.1. TAGCCTATGTCATTCAGGGGCCAGTATAGAAAGC was tested, and the PBM binding z-score was -0.286. Sequence TCTATTAGTTGAAGGGCAACTGACGAGTCCGTTT has a PBM binding z-score of 0.937. For ACATGTAGGTTAAGGGTCATTCAGGTTGGTTCGC, the PBM binding z-score was 5.84. In the case of TGAATGAGGTTAAAGATCAGCGAACGTGGCGTCG, the PBM binding z-score is reported as 1.75. TCTGCTAGGTCAACGATGGTCAGCTGATCTGCTA was tested, and the PBM binding z-score was 1.73. ATCTCTAGGTACCAAGTTCAGTGAAAGAGAGGAC was tested, and the PBM binding z-score was 1.64. With TCTGCGAGGTCAGTTGGTCAGCTAACGAGCTGCC the PBM binding z-score was 3.43. Sequence CCGACTGGGGCGAAGGTTACCATACTCAGTACGA has a PBM binding z-score of 0.0154. TAGCCTAGGTCATGCGGGCTAGTATAGTGTCGGC gave a PBM binding z-score of 2.11. Sequence ACTCGGAGGACAAAGGTCAGAGCGACGCCAGTGA has a PBM binding z-score of 3.47. With CAAACTACGTCAAGAGGTCAAAGTCCGCTTCCCG the PBM binding z-score was 5.03. TAGCCTAGGTCATGCGGGCCAGTGTAGTGTCGGC was tested, and the PBM binding z-score was 2.74.
